This note sets out measurements from PubChem BioAssay AID588651 (The Scripps Research Institute Molecular Screening Center, 2011).

Calls of active or inactive are those of the source. No stated cut-off is given here; in the data, active means inhibition above about 65%; inactive means the rest.

The subject of this assay is Antitargets. The experiment in a line: Fam108b inhibition by ABPP, late-stage follow-up, biochemical, gel-based ABPP, recombinant soluble Fam108b, HTS hits, complex proteome (AID 588651).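 Further: Fam108b spiked into mouse brain membrane proteome; tested at 20 µM.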 As to conditions: FP-rhodamine labeling in proteome.
On to `CC1CCCCN1S(=O)(=O)c1ccc(C(=O)Nc2ccccc2-c2nc3ccccc3[nH]2)cc1` (centres undefined), for which the outcome was inactive.

For the compound `Cn1c2ccccc2c2cc(C=NNC(=O)c3cc(O)ccc3O)ccc21`, the outcome was inactive.

For `Cc1ccc(-n2c(O)c(/C=N/Nc3ccc(S(=O)(=O)N4CCOCC4)cc3[N+](=O)[O-])c3ccccc3c2=O)c(C)c1`, the outcome was inactive.

For the compound `O=C(Nc1ccc(-c2csc(Nc3ccc(Cl)cc3)n2)cc1)c1cccc(C(F)(F)F)c1`, the outcome was active.

As to `CCN(c1ccccc1)S(=O)(=O)c1ccc(NC(=O)c2nc(S(C)(=O)=O)ncc2Cl)cc1`, the outcome was inactive.

Turning to `COc1cccc2c1C(=O)c1c(O)c3c(c(O)c1C2=O)C[C@@](O)(C(=O)CO)C[C@@H]3O[C@H]1C[C@H](N)[C@H](O)[C@H](C)O1`, the result was inactive.

In the case of `O=C(CCCSc1ccccc1)Nc1nc(-c2ccco2)c(-c2ccco2)s1`, the result was inactive.

As to `O=C1C(SCCO)=C(SCCO)C(=O)c2ccccc21`, the result was inactive.

For the compound `CSC[C@@H]1NC(=S)N(c2ccc(C)cc2)C1=O`, the outcome was inactive.

For `COc1cc(-c2nc(-c3ccc4c(c3)-c3ccccc3S4(=O)=O)c(-c3ccccc3)[nH]2)cc(OC)c1O`, the outcome was inactive.

Turning to `COc1cccc(C=NNC(=O)c2[nH]c(C)c(C(=O)NN=Cc3cccc(OC)c3O)c2C)c1O`, the result was active.

In the case of `Nc1ccc2nc(-c3cccc(-c4nc5ccc(N)cc5[nH]4)c3)[nH]c2c1`, the outcome was inactive.

Turning to `Cc1cc(C(C#N)c2ccc(Cl)cc2)c(Cl)cc1NC(=O)c1cc(I)cc(I)c1O` (centres undefined), the outcome was inactive.

As to `CCN(CC)S(=O)(=O)c1cc(NC(=O)COC(=O)c2sc3ccccc3c2Cl)ccc1C`, the result was inactive.

In the case of `CCc1ccc(S(=O)(=O)/N=C2\C=C(Nc3cccc(C(=O)O)c3)C(=O)c3ccccc32)cc1`, the outcome was inactive.

With `COc1cccc(C=NNc2nc(Nc3ccc([N+](=O)[O-])cc3)nc(N3CCCC3)n2)c1O`, the result was inactive.

Turning to `O=C(O)CCCNc1cc(N2CCN(C(=O)c3ccco3)CC2)c2noc3c2c1C(=O)c1ccccc1-3`, the result was inactive.

`O=C(Nc1ccc(-c2csc(Nc3cccc(C(F)(F)F)c3)n2)cc1)c1cccc(C(F)(F)F)c1`: the outcome was inactive.

`O=c1oc(-c2ccccc2Cl)nc2ccsc12`: the outcome was inactive.

For `COc1ccc2oc(=O)c(-c3csc(Nc4cccc(O)c4)n3)cc2c1`, the outcome was inactive.

`Cc1ccc(C)c(-n2c3nc(=O)[nH]c(=O)c-3cc3cc([N+](=O)[O-])ccc32)c1`: the result was inactive.

In the case of `O=[N+]([O-])c1ccc(NN=Cc2c[nH]c3ccccc23)c(S(=O)(=O)Nc2ccc(Cl)cc2)c1`, the outcome was inactive.

Turning to `O=C(Nc1cccc(C(F)(F)F)c1)Nc1ccc(N2CCCC2)c(S(=O)(=O)Nc2ccccc2Cl)c1`, the outcome was active.

On to `CCNc1ccc2noc3c2c1C(=O)c1ccccc1-3`, for which the result was inactive.

In the case of `Oc1ccccc1C1Nc2cccc3cccc(c23)N1`, the result was inactive.

Regarding `O=C(Nc1ccc(F)cc1)Nc1ccc(N2CCCC2)c(S(=O)(=O)Nc2ccccc2Cl)c1`, the result was active.

In the case of `O=c1cc(-c2ccc(O)c(-c3c(O)cc(O)c4c(=O)cc(-c5ccc(O)cc5)oc34)c2)oc2cc(O)cc(O)c12`, the outcome was active.

As to `O=C(Nc1cccc(-c2csc(Nc3ccc(Cl)cc3)n2)c1)c1cc([N+](=O)[O-])cc(C(F)(F)F)c1`, the result was inactive.

As to `CC1CCN(S(=O)(=O)c2ccc(C(=O)Nc3ccccc3-c3nc4ccccc4[nH]3)cc2)CC1`, the result was inactive.

As for `Cc1[nH]c2c(C)cccc2c1CCNC(=O)c1ccc2c(c1[N+](=O)[O-])C(=O)c1ccccc1C2=O`, the outcome was inactive.

Turning to `O=C(O)C1Nc2ccc(Br)cc2C2C=CCC12` (centres undefined), the outcome was inactive.

For the compound `CC1=CC(=O)c2c(O)ccc(O)c2C1=O`, the outcome was inactive.

As to `Cc1ccc(-c2csc3nc(C(C)C)oc(=O)c23)c(C)c1`, the outcome was inactive.

As to `Nc1cc2nsnc2cc1Br`, the outcome was inactive.
